Our source for the INHIBITION values is ChEMBL document CHEMBL4513216, “Probing the Open Global Health Chemical Diversity Library for Multistage-Active Starting Points for Next-Generation Antimalarials” (ACS Infect Dis, 2020).

The structures appear in SMILES notation. Out of some 69,000 compounds screened, about 8,600 (12%) showed an effect of 50% or more. Many of the other results were omitted from the sample, so strong results are more common in it than they were.

The assay relates to Plasmodium berghei. The assay is described as follows: Screen against P. berghei liver stage (PbLuc), transformed with Luciferase, at 10uM. The following applies: tested at 10 uM. The class given is functional, HepG2.
Turning to `O=C(NCC1CCOC1)c1csc(-c2ccccc2)n1` (configuration not stated), the INHIBITION is given as -10.6%.
As for `CCS(=O)(=O)N1CCC(OC)c2ccccc2N(CC(=O)NC)C(=O)C1` (configuration not stated), the figure is 43.4%.
Next, `CSc1ccc(C(=O)N2CCOCC2c2c(C)nn(C)c2C)o1` (configuration not stated): 23.4%.
Next, `Cc1cnn(CC2CN(CC(=O)Nc3cc(C)on3)CCO2)c1` (configuration not stated): 16.85%; `O=C(CCCn1ccnc1)N1CCC2(CC1)[C@H](O)C[C@@H]2OCCO`: 18%.
With `CCC(CC)C(=O)N1CCOC2(COCCN(CC(=O)NC)C2)C1` (configuration not stated), the INHIBITION came out at -13%.
Regarding `COc1cccc(-c2noc(C3CCN(Cc4ccncc4)C3)n2)c1` (configuration not stated), the INHIBITION was 78.2%.
Next, `NC(=O)c1csc(N2CCN(C3CCc4ccccc4C3)CC2)n1` (configuration not stated): 47.6%; `Cc1nc(CN(C)C2CCN(Cc3ccc4ccccc4n3)C2)no1` (configuration not stated): 70.1%.
Take `Cn1cc(C(=O)Nc2ccc(CC(=O)NC3CC3)cc2)nn1`: the INHIBITION amounted to 11.3%.
As to `Cc1cnn(CC2CCCCN2Cc2c(C)noc2C)c1` (configuration not stated), the INHIBITION was 26.09%.
Turning to `O=C(NCc1ccc2c(c1)CCCO2)c1ccc(C2CCNC2)cc1` (configuration not stated), the INHIBITION worked out at 50.4%.
As for `CC(C)n1cc(-n2cc3nc(N4CCOCC4)[nH]cc-3c2=O)cn1`, the figure is 5.18%.
For the molecule `Cc1cc(C)n(CC(C)Nc2nc(-c3ccncc3)nc3c2CNC3)n1` (configuration not stated), the INHIBITION is 49.2%.
For the molecule `CCn1ncc(-c2cc(C(F)F)n3nc(CCC(=O)O)nc3n2)c1C`, the INHIBITION is on record as 20.4%.
`CC(C)c1cc(C(=O)N2CCCC2c2nc(-c3ccccc3)no2)[nH]n1` (configuration not stated): the INHIBITION came to 55.5%.
For the molecule `CCN(CC)S(=O)(=O)CC(=O)N1CCc2ccc(Cl)cc21`, the INHIBITION was 26.8%.
As to `O=C(c1ccncc1)N1CC[C@@H](O)[C@@H](O)[C@H](N2CCC(F)(F)CC2)C1`, the INHIBITION is on record as 27.8%.
Next, `CCCn1cc(NC(=O)c2cccc(CN3CC[C@H](O)C3)c2)nn1`: 65.6%; `O=C1NC2(Cc3ccccc31)CN(CC1CCNC1)C2` (configuration not stated): 46.6%; `Cc1ncc(CN(C)c2nc3c(cnn3C(C)(C)C)c(=O)[nH]2)s1`: 30.8%.
As for `O=C(c1cccnc1)N1CCCC2(COCCN(c3ccccc3)C2)C1` (configuration not stated), the figure is 29.7%; as for `CCc1[nH]c2c(CNc3nccc(N)n3)cc(F)cc2c1C`, 55.4%; as for `COc1ncc(CN2CCOC(Cc3cccc4ccccc34)C2)cn1` (configuration not stated), -31.8%.
As for `Cc1nccn1C1CCCN(C(=O)COC2CCCC2)C1` (configuration not stated), the figure is 39.735%.
As for `c1ccc(-c2ncc3c(n2)C2(CCN(c4ncccn4)C2)COC3)cc1` (configuration not stated), the INHIBITION was -39.1%.
With `CN(CC1CCCCO1)C(=O)c1ccnc(OC2CCC2)c1` (configuration not stated), the INHIBITION stood at 9.48%.
Take `Cc1cnc(CC2COCCN(C(=O)CN3CCOCC3)C2)cn1` (configuration not stated): the INHIBITION is on record as 16.5%.
As for `CNC(=O)C1Cc2ccccc2CN1C(=O)CC(C)C` (configuration not stated), the figure is -47%; as for `O=C(Cn1cnnn1)NCC1(O)CCCc2ccccc21` (configuration not stated), 64.7%; as for `CCc1n[nH]c(C2CN(CCS(C)(=O)=O)CCO2)n1` (configuration not stated), 25.6%.
Next, `O=C([C@@H]1CC[C@@H]2[C@@H](CCN2Cc2cccc(F)c2)O1)N1CCCCO1`: -7.48%; `Cn1cc(CNC2CCc3c(ccc(=O)n3C)C2)cn1` (configuration not stated): 18.6%; `Cc1nsc(N2CCN(C(=O)Nc3ccc4[nH]ccc4c3)CC2)n1`: 25.5%.
Next, `C[C@@H]1CN(c2ccc(Cl)cn2)CC[C@@]1(O)C1CCOCC1`: 17.215%; `CS(=O)(=O)Cc1ccc(Cl)cc1NCc1ccccc1F`: 38%; `Cc1cc(C(F)(F)F)nn1CCCNC(=O)C1CCCO1` (configuration not stated): 60.4%.
`O=C(NCC1CCOC1)Nc1ccc(OCC(F)(F)F)nc1` (configuration not stated): the INHIBITION is on record as 23.2%.
As for `CN1CC[C@H]2[C@H](C[C@@H](CN3CCCC3)N2c2nccs2)C1`, the figure is 34.5%; as for `CC(C)OCCCNC(=O)CS(=O)(=O)Cc1cccc(Cl)c1`, -63.3%.
Regarding `CCN(Cc1ccncc1)c1nc(C)nc2oc(C)nc12`, the INHIBITION is on record as 40.6%.
Next, `c1cnc(-c2nc(CN3CCCN(Cc4cccs4)CC3)cs2)nc1`: 39.75%; `CCOCCC(=O)N1CCc2cccc(S(=O)(=O)N3CCOCC3)c2C1`: 53.9%.
`CCc1c(C)n(CC(=O)OC)c2nc3ccccc3n2c1=O`: the INHIBITION is given as 15%.
Regarding `O=C(NC1CC1)[C@H]1CN(Cc2ccc3c(c2)OCO3)C[C@H]2OCC[C@@H]12`, the INHIBITION was -23.3%.
Next, `COc1ccc(Nc2nc(N)c(C(C)=O)s2)cc1OC`: 27.5%; `CCOC1CCN(C(=O)Nc2ccc(=O)n(C)c2)CC1`: 33%; `CC(C)N1CCC(Cc2cncc(-c3cccc(C(=O)O)c3)n2)C1` (configuration not stated): -62.3%.
Next, `CCCS(=O)(=O)N1C[C@@H]2C[C@H](C(=O)N3CCOCC3)[C@H](C1)O2`: -19.6%.
Regarding `Cc1cc(CN2CCN(C(=O)NCc3c(C)noc3C)CC2)on1`, the INHIBITION is on record as 44.3%.
`CC(C)N(CCCNC(=O)C1CCCN(C(N)=O)C1)S(C)(=O)=O` (configuration not stated): the INHIBITION is recorded as 36.5%.
As for `O=S1(=O)CCC(N(Cc2nc3ccccc3o2)Cc2cccs2)C1` (configuration not stated), the figure is -32.5%; as for `CC(C)CC(=O)N1CCC2(CC1)COCCN2Cc1ccc(F)cc1`, 56.7%; as for `OCCn1nccc1C1CCN(CCOc2ccccc2F)CC1`, 27.8%.
As for `CCN(c1ccc(C(=O)NCCCN2CCCC2)cc1)S(=O)(=O)CC`, the figure is -7.11%; as for `CCCOc1cc(C)ccc1NC(=O)N(C)C`, 24.2%; as for `CC(C)N1CCC(C(=O)N2CCC(c3ccc(F)cc3)C2)CC1` (configuration not stated), 73%.
Take `CN(Cc1cnn(C)c1)C(=O)NC1CCC(O)CC1` (configuration not stated): the INHIBITION is on record as 1.81%.
Turning to `CCN1CCN(C(=O)C2CC(=O)N(c3cnn(C(C)C)c3)C2)CC1` (configuration not stated), the INHIBITION is 23.1%.
Next, `O=C1CCC2(CCC(NC3CCOC3)CC2)N1Cc1ccccc1` (configuration not stated): -17.1%; `CC(=O)NCCC(=O)NCC1(c2c(F)cccc2F)CCCC1`: 24.2%; `CS(=O)(=O)N1CCC[C@]2(C[C@@H](Oc3ncccc3F)CO2)C1`: 26.2%.
On to `O=C(CC1CCCCC1)N1CCC(c2ncc3c(n2)CCNC3)CC1`, for which the INHIBITION turned out to be 47.2%.
As to `Cc1cccc(CN2CCCn3c(nnc3Cn3cccn3)C2)n1`, the INHIBITION was -23%.
Regarding `CCNC(c1ccc(Br)cc1)c1cccnc1` (configuration not stated), the INHIBITION was 3.15%.
Next, `Cc1cn2c(n1)CCC(NC(=O)c1ccc(S(C)(=O)=O)o1)C2` (configuration not stated): 42.3%; `CCCNC(=O)c1ccc2c(c1)C(=O)N(CC(C)C)C2=O`: 31.8%; `Cn1cc(C(=O)Nc2cc(F)ccc2OCC2CCCO2)ccc1=O` (configuration not stated): 13.6%.
Consider `CC(c1cccnc1)N1CCN(CCCC#N)CC1` (configuration not stated), for which the INHIBITION is recorded as 41.4%.
For the molecule `Fc1ccc(F)c(CN2CCC(c3cnccn3)CC2)c1`, the INHIBITION is given as 34.1%.
As for `O=C(C1CCCO1)N1CCC2(CC1)COCCN(Cc1ccncc1)C2` (configuration not stated), the figure is 5.44%; as for `Cc1nccc(N2CCC(=O)N(CC3CC3)C(C(C)C)C2)n1` (configuration not stated), 27.2%; as for `Cn1cc(-c2c(C#N)c(N)nc3c2CCc2[nH]ccc2-3)cc1C#N`, 50%.
As to `c1cc(-c2c[nH]nc2C2CCCCC2)nc(N2CCCCCC2)n1`, the INHIBITION is listed as 90.1%.
`COc1ncccc1NC(=O)N1CCOCC1C` (configuration not stated): the INHIBITION is 45.4%.
As for `CCn1cc(CN2CCC(O)(Cn3nc(C)ccc3=O)CC2)cn1`, the figure is 6.32%; as for `CNc1ncccc1CN1CCN(c2cc(NC3CC3)nc(N)n2)CC1`, 5.11%; as for `CN(Cc1nc(C2CC2)no1)C(=O)c1cccc(CC2CCNCC2)c1`, 59.7%.
`CCN1CC(COc2ccc(OC)cc2)Oc2ccncc2S1(=O)=O` (configuration not stated): the INHIBITION is recorded as -10.3%.
For the molecule `COCc1cc(NCc2ccccc2-n2cncn2)ncn1`, the INHIBITION stood at 15.7%.
Turning to `O=C(O)C1(n2ccc(-c3ccco3)n2)CCN(Cc2cccs2)CC1`, the INHIBITION was 43.4%.
Consider `Cc1n[nH]c(C)c1C(N)C(=O)NCCc1csc(C(C)C)n1` (configuration not stated), for which the INHIBITION was found to be -10.8%.
Next, `CCc1nc(C)c(C(=O)NCCN2CCC(C)CC2)s1`: 15.6%.
Next, `Cc1ccc(C(=O)N2CCC(Oc3c(C)cccc3C)CC2)c(=O)[nH]1`: -1.25%; `CCNc1cc2c(nn1)CCN(C(=O)Cc1ccc(C)nc1)C2`: -42.1%; `O=C(CCN1CCCN(c2nccs2)CC1)Nc1ccccc1`: 15.2%.
For `COc1ccccc1C1SCC(=O)Nc2n[nH]cc21` (configuration not stated), the INHIBITION was found to be 42.6%.
Take `Cc1nsc(C(=O)NCCc2ccc(Cl)cc2)n1`: the INHIBITION is listed as 20.9%.
On to `O=C1NCCN1C1CCN(CCOc2cccc3ccccc23)CC1`, for which the INHIBITION amounted to 69.1%.
As for `CN1C(=O)C(c2ccccc2)CC12CCN(CCOCCO)CC2` (configuration not stated), the figure is -26.4%; as for `O=C(C1CNCCN1C(=O)CCc1cccnc1)N1CCOCC1` (configuration not stated), 42.1%.
With `CN(C)[C@@H]1CCN(C(=O)C2CCOCC2)[C@H]1Cc1ccncc1`, the INHIBITION was 0.804%.
Turning to `CC(C)(CN1CCC2(CCCNC2)C1)N1CCOCC1` (configuration not stated), the INHIBITION was -41.8%.
Next, `N#Cc1cc(F)ccc1NCC1CCN(S(=O)(=O)C(F)F)CC1`: 65.3%; `Fc1ccc(CN2CCC3(CCN(Cc4nccs4)CC3)C2)cc1`: 21.7%.
As for `Cc1ccc(C(=O)N2CCC(Oc3ccccc3)CC2)c(=O)[nH]1`, the figure is 29.4%; as for `CN(C)C(=O)CN1CCC2(CCCN(Cc3cccs3)C2)C1=O` (configuration not stated), 8.6%; as for `O=c1ccc(-n2ccnc2)nn1CCNS(=O)(=O)c1ccc(Br)cc1`, 59.3%.
As for `CCn1c(C)nnc1SCCn1cc(-c2ncc[nH]2)nn1`, the figure is 7.1%.
Consider `Cc1cccc(N2CC[C@@H]3[C@@H](CO[C@H]3CNS(C)(=O)=O)C2)n1`, for which the INHIBITION was determined as -39.4%.
For the molecule `Cn1nnc2c1CCN(Cc1nccs1)C2COCc1ccccc1` (configuration not stated), the INHIBITION is 15.9%.
Next, `CN(C)C(=O)COC[C@]12COC[C@H]1CN(CCc1ccccc1)C2`: 24.3%.
